PubChem BioAssay (Tox21)
Records with an inconclusive call do not appear. Entries that show only a call come without a potency. Calls of active or inactive are those of the source. Calls come from the whole dose curve; as a rule, active = well fitted cell-killing curve with a large enough effect in the repeat runs (not every such curve was filed as active); inconclusive = weak or mixed curves, or effect the other way; inactive = no such curve, though single readings can be large or run the other way.
Potency is the fitted concentration of half-maximal effect.

Test: qHTS assay to identify small molecule antagonists of the estrogen related receptor signaling pathway with the pleiotropic PPARgamma coactivator (PGC) from Tox21 10K library - cell viability counter screen (AID 1224840); note: nearly all actives have a fitted effect of over 40% in size
Conditions: PGC/ERR reporter cells viability, CellTiter-Fluor, 17.5 h; series mostly up to 92.4 µM
Description: National Center for Advancing Translational Sciences [NCATS]
NIH Chemical Genomics Center [NCGC]
U.S. Environmental Protection Agency [EPA]
National Institutes of Environmental Health Sciences [NIEHS]
National Toxicology Program [NTP]
U.S. Food and Drug Administration [FDA]
Estrogen related receptors (ERRs), the first orphan nuclear receptors discovered, play an important role in the control of cellular energy metabolism. ERRs are required for high-energy production in response to the environmental challenges. The pleiotropic PPARgamma coactivator (PGC) is a major partner of ERR and a key regulator in energy homeostasis. Together they have been implicated in the etiology of metabolic disorders such as Type 2 diabetes and metabolic syndrome. ERR-alpha was also identified as an adverse marker for breast cancer progression; ERR-alpha-positive tumors have a poor prognosis. To screen and to identify environmental compounds that perturb the ERR and PGC/ERR signaling pathways could provide valuable information for potential therapeutic or preventive measures in the treatment of metabolic disease. To differentiate true PGC/ERR antagonists or agonist from cytotoxic substances, the assay is multiplexed with cell viability assay.
Tox21 Assay Protocol Summary:
The PGC/ERR cells were dispensed at 2,000 cells/5 ul/well in 1536-well white plates using a Multidrop dispenser. After the assay plates were incubated at a 37 C/5% CO2 incubator for 6 hours, 23 nL of compounds dissolved in DMSO, positive and negative controls or DMSO only was transferred to the assay plate by a pin tool. The plates were incubated at 37 C for 17.5 hours. 1 ul/well of CellTiter-Fluor reagent was added into the assay plates using a Flying Reagent Dispenser. After 30-minute incubation at 37 C/5% CO2, the fluorescence intensity in the plates was measured using a ViewLux plate reader.
With `CC(=O)[O-].CC(=O)[O-].O.O.[Cd+2]` the Potency was 12 µM (active).
For `CC(C)C(=O)Cl`, the Potency was “inactive”.
With `Oc1ccc(C2(c3ccc(O)cc3)c3ccccc3-c3ccccc32)cc1` the Potency was 61.1 µM (active).
For `COc1ccc([N+](=O)[O-])cc1O`, the Potency was “inactive”.
With `CS(=O)(=O)c1ccc(C(=O)C2C(=O)CCCC2=O)c([N+](=O)[O-])c1` the Potency was “inactive”.
In the case of `ClC(Cl)=C(Cl)Cl`, the Potency is reported as “inactive”.
With `Nc1ccc(Cl)cc1C(=O)c1ccccc1` the Potency was “inactive”.
For `COC[C@H](C)N(C(=O)CCl)c1c(C)csc1C`, the Potency was “inactive”.
In the case of `COP(=S)(OC)Oc1cc(Cl)c(Br)cc1Cl`, the Potency is reported as “inactive”.
With `Cn1cc(C2=C(c3cn(C4CCN(Cc5ccccn5)CC4)c4ccccc34)C(=O)NC2=O)c2ccccc21` the Potency was “inactive”.
With `OC(Cc1ccccc1Cl)(Cn1cncn1)C1(Cl)CC1` (stereo not given) the Potency was “inactive”.
For `N#CCc1ccc(Cl)cc1`, the Potency was “inactive”.
For `CC1(C)C(/C=C(\Cl)C(F)(F)F)C1C(=O)OC(C#N)c1cccc(Oc2ccccc2)c1` (stereo not given), the Potency was “inactive”.
For `CN(C)C(=S)[S-].CN(C)C(=S)[S-].[Cu+2]`, the Potency was 0.938 µM (active).
With `c1ccc2c(c1)OCC(C1=NCCN1)O2` (stereo not given) the Potency was 21.1 µM (active).
With `CC(=O)[O-].[Tl+]` the Potency was “inactive”.
With `ClCCN1CCOCC1` the Potency was “inactive”.
For `CC(C)CCCCCOC(=O)c1ccccc1C(=O)OCCCCCC(C)C`, the Potency was “inactive”.
With `BrC(Br)C(Br)(Br)Br` the Potency was “inactive”.
In the case of `CC(C)(C)C(O)/C(=C\c1ccc(Cl)cc1Cl)n1cncn1` (stereo not given), the Potency is reported as 58.7 µM (active).
With `CC1(C)[C@H](C(=O)O[C@H](C#N)c2cccc(Oc3ccccc3)c2)[C@@H]1/C=C(\Cl)C(F)(F)F` the Potency was “inactive”.
With `C[C@]12CC[C@@H]3c4ccc(OC(=O)N(CCCl)CCCl)cc4CC[C@H]3[C@@H]1CC[C@@H]2O` the Potency was “inactive”.
For `CC(=[OH+])/C=C(/C)[O-].CC(=[OH+])/C=C(\C)[O-].CC(=[OH+])/C=C(\C)[O-].[Al]`, the Potency was “inactive”.
With `CC(C)CCCCCCCOP(=O)(Oc1ccccc1)Oc1ccccc1` the Potency was “inactive”.
With `N#CCCO` the Potency was “inactive”.
For `O=C1C=CC(=O)c2ccccc21`, the Potency was 61.1 µM (active).
With `CCCN(CCC)c1c([N+](=O)[O-])cc(S(N)(=O)=O)cc1[N+](=O)[O-]` the Potency was 36.7 µM (active).
For `CC(C)[C@H](C(=O)O[C@H](C#N)c1cccc(Oc2ccccc2)c1)c1ccc(Cl)cc1`, the Potency was “inactive”.
With `CCOCCOC(C)=O` the Potency was “inactive”.
In the case of `BrCBr`, the Potency is reported as “inactive”.
With `CC(=O)c1ccc(-c2ccccc2)cc1` the Potency was “inactive”.
For `Nc1c(Oc2ccccc2)cc(O)c2c1C(=O)c1ccccc1C2=O`, the Potency was “inactive”.
With `O=[N+]([O-])c1cc(Cl)ccc1Cl` the Potency was “inactive”.
With `CC(C)CC(C)Nc1ccc(Nc2ccccc2)cc1` (stereo not given) the Potency was 67.4 µM (active).
For `ClC1=C(Cl)[C@]2(Cl)[C@@H]3[C@@H]4C[C@@H]([C@H]5O[C@@H]45)[C@@H]3[C@@]1(Cl)C2(Cl)Cl`, the Potency was 61.1 µM (active).
With `C=CC(=O)OCC(COC(=O)C=C)(COC(=O)C=C)COC(=O)C=C` the Potency was 5.45 µM (active).
For `CC(C)CBr`, the Potency was “inactive”.
In the case of `BrCC(Br)c1ccccc1` (stereo not given), the Potency is reported as “inactive”.
For `CCCCCCCCCCCCCCC(Br)C(=O)O` (stereo not given), the Potency was “inactive”.
In the case of `CCOc1cc(C(C)(C)C)ccc1C1COC(c2c(F)cccc2F)=N1` (stereo not given), the Potency is reported as “inactive”.
